Assay [1] can be described thus: qHTS assay for small molecule agonists of the p53 signaling pathway (AID 651631; calls by dose curve; also: nearly all actives have a fitted effect of over 15% in size). The essentials: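 p53RE-bla HCT-116 cells; compounds 16 h, 37 °C; LiveBLAzer B/G FRET substrate 2 h RT; fluorescence intensity read-out, qHTS format.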
Assay [2] in a line: qHTS assay for small molecules that induce genotoxicity in human embryonic kidney cells expressing luciferase-tagged ATAD5 (AID 651632). Also: nearly all actives have a fitted effect of over 15% in size. The essentials: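 Genotoxicity read-out via ATAD5-luciferase: HEK293T cells, 16 hr compound incubation at 37C, Amplite detection.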
Assay [3] can be described thus: qHTS assay for small molecule agonists of the p53 signaling pathway - cell viability (AID 651633; calls by dose curve;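 also: p53RE-bla HCT reporter cells with a stable beta-lactamase p53 reporter; series mostly up to about 83 µM; nearly all actives have a fitted effect of over 30% in size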). Summed up: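 p53RE-bla cells, seeded at 4,000 per well and rested 5 h at 37 C/5% CO2, received compounds in DMSO for 16 h at 37 C. CellTiter-Glo was then added, and luminescence was read after 30 min at room temperature to gauge cytotoxicity.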
Background: Quantitative high-throughput screening tests each substance at several concentrations.

Assay [4] can be described thus: qHTS assay for small molecules that induce genotoxicity in human embryonic kidney cells expressing luciferase-tagged ATAD5 - cell viability (AID 651634; calls by dose curve; also: nearly all actives have a fitted effect of over 25% in size). Summed up:
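Live-cell protease activity (CellTiter-Fluor, fluorescence) indicates viability. HEK293T cells with luciferase-tagged ATAD5; 15.5 hr compound treatment at 37C.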

Assay [5] can be described thus: qHTS assay for small molecule disruptors of the mitochondrial membrane potential - cell viability (AID 720634; calls by dose curve;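 also: human HepG2 liver cancer cells; series mostly up to about 83 µM; nearly all actives have a fitted effect of over 20% in size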). Summed up:
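Human hepatoma HepG2 cells were treated for 1 hr with test chemicals, then given m-MPI dye and CellTiter-Glo. Cell viability reflects luminescence proportional to cellular ATP.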

Assay [6] in a line: qHTS assay for small molecule disruptors of the mitochondrial membrane potential (AID 720635). Also: potency is read from the fitted curve at half-maximal effect. The essentials: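 HepG2 cells (2,000/well) attached overnight at 37C, then took compound for 1 hr at 37C, 5% CO2. Mito-MPS dye was added for 30 min; fluorescence was read at 490/535 nm (monomers) and 540/590 nm (aggregates).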
A short description of assay [7]: qHTS assay to test for compound auto fluorescence at 590 nm (red) in HepG2 cells (AID 720674). The essentials: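 Intrinsic compound fluorescence in the red window (Ex/Em 540/590 nm) is measured in attached HepG2 cells exposed for 1 hr, DMSO vehicle as baseline, benchmarked to Rose Bengal sodium.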
The nature of assay [8]: qHTS assay to test for compound auto fluorescence at 535 nm (green) in HepG2 cells (AID 720675).
Assay [9] is described as follows: qHTS assay to test for compound auto fluorescence at 460 nm (blue) in HEK293 cells (AID 720678). Also: potency is read from the fitted curve at half-maximal effect. The essentials:
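Cells were seeded and left to adhere for 4-5 hr at 37C. Compounds were then pin-transferred. After an overnight incubation at 37C under 5% CO2, intrinsic fluorescence at 405/460 nm was measured and referenced to triamterene.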

Assay [10] in a line: qHTS assay to test for compound auto fluorescence at 590 nm (red) in HEK293 cells (AID 720679). Summed up: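 Each well held 2,000 HEK293 cells in medium containing 10% dialyzed FBS. Following 4-5 hr attachment at 37C, 23 nL test compound or DMSO was added; plates sat overnight, and red fluorescence (540/590nm) was recorded.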
A short description of assay [11]: qHTS assay to test for compound auto fluorescence at 535 nm (green) in HEK293 cells (AID 720680).
A short description of assay [12]: qHTS assay to test for compound auto fluorescence at 460 nm (blue) in HEK293 cell free culture (AID 720681). Also: potency is read from the fitted curve at half-maximal effect. Summed up:
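Test compounds were pinned into cell-free culture medium (DMEM with 10% FBS) and fluorescence was read directly at Ex/Em 405/460 nm. Signals were expressed as fluorescence equivalents of triamterene, with DMSO vehicle as control.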

Assay [13] can be described thus: qHTS assay to test for compound auto fluorescence at 535 nm (green) in HEK293 cell free culture (AID 720682). The essentials:
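Cell-free medium (DMEM, 10% FBS) receives compound or DMSO by pintool. Plate read directly at Ex 485/Em 535 nm. Signal converted to fluorescein equivalency.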

A short description of assay [14]: qHTS assay to test for compound auto fluorescence at 590 nm (red) in HEK293 cell free culture (AID 720683). The essentials: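 Tox21 10K library compounds were pinned into cell-free DMEM with 10% FBS and fluorescence was read at excitation 540 nm. Activity is expressed as Rose Bengal sodium equivalency.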
The nature of assay [15]: qHTS assay to test for compound auto fluorescence at 590 nm (red) in HepG2 cell free culture (AID 720684). The essentials:
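Measured in medium alone (MEM containing 10% FBS) following pintool addition of compound; emission at 590 nm with 540 nm excitation, referenced to Rose Bengal sodium.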

Assay [16] in a line: qHTS assay to test for compound auto fluorescence at 460 nm (blue) in HepG2 cell free culture (AID 720685). Also: potency is read from the fitted curve at half-maximal effect. Summed up: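 Compound (23 nL) or DMSO pinned into cell-free MEM with 10% FBS; blue fluorescence read at 405/460 nm excitation/emission, expressed as auto-fluorescence equivalency to triamterene.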
Assay [17] in a line: qHTS assay to test for compound auto fluorescence at 535 nm (green) in HepG2 cell free culture (AID 720686).
A short description of assay [18]: qHTS assay to test for compound auto fluorescence at 460 nm (blue) in HepG2 cells (AID 720687). Also: potency is read from the fitted curve at half-maximal effect. The essentials:
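Cells (2,000/well in MEM with 10% FBS) attached overnight at 37 C, then were exposed to compound or DMSO for 1 hr at 37 C, 5% CO2. Fluorescence read at Ex/Em 405/460 nm, expressed as triamterene-equivalent signal.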

For assay [19], the target named is Glucocorticoid receptor (Homo sapiens) (UniProt P04150). Description: qHTS assay to identify small molecule agonists of the glucocorticoid receptor (GR) signaling pathway (AID 720691; active = well fitted activation curve with a large enough effect in the signal ratio in the repeat runs, not every such curve was filed as active; the % refers to the signal ratio). Summed up: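 Beta-lactamase reporter activity, read as fluorescence intensity, was measured in GR-bla HeLa cells exposed to compounds for 18 h at 37 C and then loaded with LiveBLAzer B/G FRET substrate for 2 h at room temperature.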
Sequence of Glucocorticoid receptor (Homo sapiens) (P04150 whole entry, looked up): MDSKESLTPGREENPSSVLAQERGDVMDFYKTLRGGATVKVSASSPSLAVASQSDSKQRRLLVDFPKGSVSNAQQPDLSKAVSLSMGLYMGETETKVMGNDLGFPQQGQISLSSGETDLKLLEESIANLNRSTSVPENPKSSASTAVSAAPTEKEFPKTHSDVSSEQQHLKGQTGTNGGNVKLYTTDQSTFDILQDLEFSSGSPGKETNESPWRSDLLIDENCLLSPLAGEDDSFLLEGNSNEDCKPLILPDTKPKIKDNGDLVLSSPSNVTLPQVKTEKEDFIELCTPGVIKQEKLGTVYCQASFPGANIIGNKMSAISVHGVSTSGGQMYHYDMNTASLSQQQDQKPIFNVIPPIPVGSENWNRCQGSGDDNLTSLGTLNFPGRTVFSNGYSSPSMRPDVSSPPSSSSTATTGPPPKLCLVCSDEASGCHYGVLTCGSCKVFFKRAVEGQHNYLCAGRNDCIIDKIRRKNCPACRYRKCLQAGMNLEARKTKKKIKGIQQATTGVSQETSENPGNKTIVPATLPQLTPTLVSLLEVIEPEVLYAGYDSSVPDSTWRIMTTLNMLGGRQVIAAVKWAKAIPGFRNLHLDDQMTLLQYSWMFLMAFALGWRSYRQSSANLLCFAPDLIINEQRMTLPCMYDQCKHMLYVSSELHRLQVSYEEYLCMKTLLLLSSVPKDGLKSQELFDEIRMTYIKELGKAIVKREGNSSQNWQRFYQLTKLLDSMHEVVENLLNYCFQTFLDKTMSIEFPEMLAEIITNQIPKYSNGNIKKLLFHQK

Assay [20] has the same target. The experiment in a line: qHTS assay to identify small molecule antagonists of the glucocorticoid receptor (GR) signaling pathway (AID 720692; active = well fitted inhibition curve with a large enough effect in the signal ratio in the repeat runs, not every such curve was filed as active; the % refers to the signal ratio). The essentials: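 Fluorescence from cleaved LiveBLAzer B/G FRET substrate reports GRE-driven beta-lactamase in HeLa cells; compounds are tested against 5 nM dexamethasone (final) over 18 h at 37 C, substrate incubation 2 h at room temperature.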

A number with no mark means an inactive call. Records with an inconclusive call do not appear. The source made the active and inactive calls. Unless noted, calls follow the shape of the dose curve; as a rule, active = well fitted curve in the direction sought with a large enough effect in the repeat runs; inconclusive = weak or mixed curves; inactive = no such curve, though single readings can be large; an effect the other way counts as inactive or inconclusive.

This note sets out measurements from PubChem BioAssay (Tox21).
Tags tell the direction and shape of the fitted curve or compound fluorescence and quenching.

`NC(CS)C(=O)O` (stereo not drawn): the Potency entry in assay [1], in [2], in [3], in [4], in [5] and in [6] was “inactive” in each case. For the same compound, the Potency result in assay [9], in assay [12], in assay [16] and in assay [18] was “inactive” throughout. Moreover, the call in [7], in assay [8], in [10], in [11], in assay [13] and in assay [14] was inactive. Further, the outcome in assay [15] and in assay [17] was inactive.

Turning to `NC(=O)c1ncn([C@@H]2O[C@H](CO)[C@@H](O)[C@H]2O)c1N`, the Potency entry in [1], in [2], in assay [3], in assay [4], in assay [5] and in assay [6] was “inactive” throughout. Besides, the Potency entry in [9], in [12], in [16] and in assay [18] was “inactive” throughout. The outcome in assay [7], in assay [8], in assay [10], in [11], in assay [13] and in [14] was inactive. The call in assay [15] and in [17] was inactive.

Consider `COC(C(=O)O)c1ccccc1` (stereo not drawn), for which the Potency entry in assay [1], in [2], in assay [3], in assay [4], in assay [5] and in assay [6] was “inactive” in each case. Further, the Potency result in assay [9], in assay [12], in assay [16], in assay [18], in assay [19] and in [20] was “inactive” each time. The call in assay [7], in assay [8], in assay [10], in assay [11], in assay [13] and in assay [14] was inactive. Further, the result in [17] was inactive.

Turning to `CC1=CC(C)C(C=O)C(C)C1` (stereo not drawn), the Potency result in assay [1], in assay [2], in [3], in [4], in assay [5] and in assay [6] was “inactive” throughout. Also, the Potency entry in assay [9], in assay [12], in assay [16], in assay [18], in [19] and in assay [20] was “inactive” in each case. Further, the outcome in assay [7], in [8], in [10], in assay [11], in assay [13] and in assay [14] was inactive. The compound was classed as inactive in assay [15] and in [17].

For the compound `Nc1ccc2cc(S(=O)(=O)O)ccc2c1`, the Potency result in [1], in [2], in [3], in assay [4], in assay [5] and in [6] was “inactive” throughout. Besides, the Potency result in [19] and in [20] was “inactive” in each case. Also, the call in assay [7], in assay [8], in assay [10], in assay [11], in assay [13] and in assay [14] was inactive. For the same compound, the compound was classed as inactive in [15] and in assay [17]. The Potency in assay [9] is 31.6 µM [fluorescent] (active); in [12] it was 31.6 µM (active); in assay [16], 31.6 µM [fluorescent] (active); in assay [18], 31.6 µM [fluorescent] (active).

On to `CSc1nc(NC2CC2)nc(NC(C)(C)C)n1`, for which the Potency entry in assay [1], in [2], in [3], in assay [4], in assay [5] and in assay [9] was “inactive” in each case. For the same compound, the Potency entry in assay [12], in assay [16] and in [18] was “inactive” in each case. In addition, the Potency in assay [6] is 8.63 µM (active). Also, the compound was called inactive in assay [7], in assay [8], in assay [10], in assay [11], in assay [13] and in [14]. In addition, the result in [15] and in [17] was inactive.

In the case of `Cc1cc(C)cc(OCC2CNC(=O)O2)c1` (stereo not drawn), the Potency result in assay [1], in [2], in assay [3], in assay [4], in assay [5] and in assay [6] was “inactive” throughout. The Potency entry in [9], in assay [12], in assay [16], in [18], in [19] and in assay [20] was “inactive” each time. The outcome in [7], in assay [8], in assay [10], in assay [11], in assay [13] and in assay [14] was inactive. Moreover, the call in assay [15] and in assay [17] was inactive.
